Consider 37 molecules from PubChem BioAssay (Tox21).

Records with an inconclusive call do not appear. Values without a mark were called inactive. Unless noted, calls follow the shape of the dose curve; as a rule, active = well fitted cell-killing curve with a large enough effect in the repeat runs; inconclusive = weak or mixed curves; inactive = no such curve, though single readings can be large or run the other way.
% is scaled to controls: 0 for no effect and ±100 for the full control effect.

The first assay deals with Peroxisome proliferator-activated receptor delta (Homo sapiens) (UniProt Q03181). Kind of assay: qHTS assay to identify small molecule agonists of the peroxisome proliferator-activated receptor delta (PPARd) signaling pathway (AID 743212; calls by dose curve). Conditions: HEK293H PPARd-UAS-bla, beta-lactamase FRET ratio, 17 h; series mostly up to 62.6 µM; activation: at the top concentration. In short, it runs like this: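 Beta-lactamase reporter read by fluorescence (LiveBLAzer B/G FRET, 2 h, room temperature). Test agents, in DMSO, incubated at 37 C with PPARd-bla HEK293H cells.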
Sequence of Peroxisome proliferator-activated receptor delta (Homo sapiens) (Q03181 whole entry, looked up): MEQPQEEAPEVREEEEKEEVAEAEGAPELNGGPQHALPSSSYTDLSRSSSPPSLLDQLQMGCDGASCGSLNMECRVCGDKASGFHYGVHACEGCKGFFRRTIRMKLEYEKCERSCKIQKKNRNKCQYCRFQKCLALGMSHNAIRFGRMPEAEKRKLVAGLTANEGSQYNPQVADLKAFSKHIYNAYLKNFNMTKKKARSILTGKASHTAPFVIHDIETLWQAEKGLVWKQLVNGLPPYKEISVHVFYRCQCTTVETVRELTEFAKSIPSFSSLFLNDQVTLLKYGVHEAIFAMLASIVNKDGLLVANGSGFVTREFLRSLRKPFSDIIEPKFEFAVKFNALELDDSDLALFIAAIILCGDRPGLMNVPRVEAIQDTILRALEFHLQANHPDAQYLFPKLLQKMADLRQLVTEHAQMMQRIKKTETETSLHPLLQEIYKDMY
Background: Quantitative high-throughput screening tests each substance at several concentrations.
Regarding `CC(C=O)Cc1ccc2c(c1)OCO2` (configuration not stated), the “activation” value is -1.11%. As for `C[C@]12CC[C@H]3[C@@H](CCC4=CC(=O)CC[C@@]43C)[C@@H]1CC[C@@H]2C(=O)O`, the “activation” value is -4.93%. As to `CC1=C(C(=O)O)N2C(=O)[C@@H](N)[C@H]2SC1`, the “activation” value is 2.08% [at 29.1 µM]. Turning to `O=C(Nc1ccccc1)N(Cc1ccc(Cl)cc1)C1CCCC1`, the “activation” value was -0.826%.

Turning to `CCNc1nc(NC(C)C)nc(OC)n1`, the “activation” value is 0.141%. For the molecule `NC1=NC(=O)C(c2ccccc2)O1` (configuration not stated), the “activation” value is -1.93%.

Take `CCOC(=O)C1(c2ccccc2)CCN(CCc2ccc(N)cc2)CC1`: the “activation” value was -8.36%.

Turning to `CCOC(=O)C(c1c(O)c2ccccc2oc1=O)c1c(O)c2ccccc2oc1=O`, the “activation” value is 1.31%.

For `CC1COC2(c3ccccc3Cl)c3cc(Cl)ccc3NC(=O)CN12` (configuration not stated), the “activation” value is -4.13%. With `COc1cccc(C(=O)NN(C(=O)c2cc(C)cc(C)c2)C(C)(C)C)c1C`, the “activation” value is -7.74%. On the same count and under the same terms, the result for `CN1CCC(N(Cc2ccccc2)c2ccccc2)CC1` reads -3.38%; that for `Clc1ccccc1N1CCNCC1`, 3.8%; that for `CCCCC(=O)Cl`, -1.44% [at 81.1 µM].

On to `Nc1c(Br)cc([N+](=O)[O-])cc1[N+](=O)[O-]`, for which the “activation” value was 2.55% [at 81.1 µM].

On to `CCC#N`, for which the “activation” value is 1.04% [at 81.1 µM].

With `CCOP(=S)(Oc1cnc(C(C)(C)C)nc1)OC(C)C` (configuration not stated), the “activation” value was -2.62%.

`CC(C)(C)NCC(O)c1cc(Cl)c(N)c(Cl)c1` (configuration not stated): the “activation” value is -0.105%. Turning to `CCOC(=O)/C=C(C)/C=C/C[C@@H](C)CCCC(C)C`, the “activation” value is -0.287%. `ClCCCN1CCN(c2cccc(Cl)c2)CC1`: the “activation” value was 2.37%. As for `CN1C[C@@H](NS(=O)(=O)N(C)C)C[C@@H]2c3cccc4c3c(cn4C)C[C@H]21`, the “activation” value was 1.13%. On the same count and under the same terms, the result for `CCN(CC)CCOC(=O)C(C)(c1ccccc1)c1ccccc1` reads 3.1%. Take `CC(C(=O)c1ccccc1)N(C)C` (configuration not stated): the “activation” value was -6.77%.

For the molecule `COC(=O)COc1ccc(Cl)cc1Cl`, the “activation” value is 4.22%.

System in the next assay: not listed separately
Kind of assay: qHTS assay to identify small molecule antagonists of the peroxisome proliferator-activated receptor delta (PPARd) signaling pathway - cell viability counter screen (AID 743213). Also: nearly all actives have a fitted effect of over 50% in size. Conditions: PPARd-bla HEK293H viability, CellTiter-Glo luminescence, 17 h; series mostly up to 62 µM; viability change, negative = cytotoxic: at the top concentration. The procedure, abridged: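 Luminescence from CellTiter-Glo, added after the bla read and incubated 30 min at room temperature, gives viability of HEK293H PPARd-bla cells exposed to compounds for 17 h at 37 C with 300 nM L165041.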
As to `CC(C=O)Cc1ccc2c(c1)OCO2` (configuration not stated), the “viability change, negative = cytotoxic” value is 7.81%. `c1ccc(N2CCNCC2)cc1`: the “viability change, negative = cytotoxic” value was -2.7%. Consider `C[C@]12CC[C@H]3[C@@H](CCC4=CC(=O)CC[C@@]43C)[C@@H]1CC[C@@H]2C(=O)O`, for which the “viability change, negative = cytotoxic” value is 12.7%. The same measure, in the same setting: the result for `CC1CCC(=O)O1` (configuration not stated) reads 1.61%; that for `CC1=C(C(=O)O)N2C(=O)[C@@H](N)[C@H]2SC1`, -7.71% [at 28.9 µM]. The same measure, in the same setting: the result for `O=C(CCN1CC1)OCC(CO)(COC(=O)CCN1CC1)COC(=O)CCN1CC1` reads 11.5%; that for `Fc1ccc(C2(Cn3cncn3)OC2c2ccccc2Cl)cc1` (configuration not stated), -5.39%; that for `CC(C(O)c1ccccc1)N(C)C/C=C/c1ccccc1` (configuration not stated), -3.71%. `CC1(C(=O)Nc2ccc(O)c(Cl)c2Cl)CCCCC1`: the “viability change, negative = cytotoxic” value is -13.8%. As to `O=C(Nc1ccccc1)N(Cc1ccc(Cl)cc1)C1CCCC1`, the “viability change, negative = cytotoxic” value was -21.2%. Take `O=C1CN2CCOC2(c2ccccc2Cl)c2cc(Cl)ccc2N1` (configuration not stated): the “viability change, negative = cytotoxic” value was 5.43%.

With `CCNc1nc(NC(C)C)nc(OC)n1`, the “viability change, negative = cytotoxic” value is 0.655%. `NC1=NC(=O)C(c2ccccc2)O1` (configuration not stated): the “viability change, negative = cytotoxic” value was 18.2%. `CCOC(=O)C(c1c(O)c2ccccc2oc1=O)c1c(O)c2ccccc2oc1=O`: the “viability change, negative = cytotoxic” value was 8.11%. Same read-out and setting: the result for `CC1COC2(c3ccccc3Cl)c3cc(Cl)ccc3NC(=O)CN12` (configuration not stated) reads 2.88%; that for `O=S(=O)(O)C(F)(F)C(F)(F)C(F)(F)C(F)(F)C(F)(F)C(F)(F)F`, -13.1%; that for `Clc1ccccc1N1CCNCC1`, -12.5%. As to `COP(=S)(OC)Oc1ccc(S(N)(=O)=O)cc1`, the “viability change, negative = cytotoxic” value was -0.16%. Regarding `O=C(NCO)NCO`, the “viability change, negative = cytotoxic” value is 12.7% [at 80.4 µM].

With `CCCCC(=O)Cl`, the “viability change, negative = cytotoxic” value is 7.54% [at 80.4 µM]. The same measure, in the same setting: the result for `Fc1cc(Br)ccc1CBr` reads 6.97%; that for `O=C1OC(CCN2CCCCC2)OC1(c1ccccc1)c1ccccc1` (configuration not stated), -0.565%. `Nc1c(Br)cc([N+](=O)[O-])cc1[N+](=O)[O-]`: the “viability change, negative = cytotoxic” value was 2.75% [at 80.4 µM]. Still for that read-out and setting: the result for `CCC#N` reads -18% [at 80.4 µM]; that for `O=[N+]([O-])c1cc(Cl)c(Cl)c(Cl)c1`, 0.781%; that for `CCC(=O)C(CCN(C)C)(c1ccccc1)c1ccccc1`, -1.32%. For `ClCCCN1CCN(c2cccc(Cl)c2)CC1`, the “viability change, negative = cytotoxic” value was -6.44%. For `CN1C[C@@H](NS(=O)(=O)N(C)C)C[C@@H]2c3cccc4c3c(cn4C)C[C@H]21`, the “viability change, negative = cytotoxic” value was -11.4%. On to `CCN(CC)CCOC(=O)C(C)(c1ccccc1)c1ccccc1`, for which the “viability change, negative = cytotoxic” value is -11.5%. For the molecule `COC(=O)COc1ccc(Cl)cc1Cl`, the “viability change, negative = cytotoxic” value is -18.5%.

For the next assay, the target named is Peroxisome proliferator-activated receptor delta (Homo sapiens) (UniProt Q03181). Nature of the assay: qHTS assay to identify small molecule antagonists of the peroxisome proliferator-activated receptor delta (PPARd) signaling pathway (AID 743215; active = well fitted inhibition curve with a large enough effect in the signal ratio in the repeat runs, not every such curve was filed as active; the % refers to the signal ratio;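 also: cells stimulated with agonist L165041 at 300 nM final during compound exposure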). The following applies: HEK293H PPARd-UAS-bla, beta-lactamase FRET ratio, antagonist, 17 h; series mostly up to 62 µM; ratio activity, negative = inhibition: at the top concentration. The procedure, abridged:
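Cells: HEK293H with a UAS-driven beta-lactamase reporter responsive to PPARd. Compounds were co-added with L165041 (300 nM, final) and incubated 17 h at 37 C before a 2 h room-temperature FRET substrate step and fluorescence reading.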
Regarding `CC(C=O)Cc1ccc2c(c1)OCO2` (configuration not stated), the “ratio activity, negative = inhibition” value was 17%. For the molecule `CC1CCC(=O)O1` (configuration not stated), the “ratio activity, negative = inhibition” value was 0.728%.

As to `CC1=C(C(=O)O)N2C(=O)[C@@H](N)[C@H]2SC1`, the “ratio activity, negative = inhibition” value was -1.15% [at 28.9 µM]. For the molecule `CC1(C(=O)Nc2ccc(O)c(Cl)c2Cl)CCCCC1`, the “ratio activity, negative = inhibition” value was -18%.

In the case of `O=C1CN2CCOC2(c2ccccc2Cl)c2cc(Cl)ccc2N1` (configuration not stated), the “ratio activity, negative = inhibition” value was 9.69%. As for `NC1=NC(=O)C(c2ccccc2)O1` (configuration not stated), the “ratio activity, negative = inhibition” value was 10.6%. Still for that read-out and setting: the result for `CCOC(=O)C1(c2ccccc2)CCN(CCc2ccc(N)cc2)CC1` reads -7.9%; that for `CCOC(=O)C(c1c(O)c2ccccc2oc1=O)c1c(O)c2ccccc2oc1=O`, 1.12%; that for `CC1COC2(c3ccccc3Cl)c3cc(Cl)ccc3NC(=O)CN12` (configuration not stated), 1.58%. With `COc1cccc(C(=O)NN(C(=O)c2cc(C)cc(C)c2)C(C)(C)C)c1C`, the “ratio activity, negative = inhibition” value is -16.9%. On to `O=S(=O)(O)C(F)(F)C(F)(F)C(F)(F)C(F)(F)C(F)(F)C(F)(F)F`, for which the “ratio activity, negative = inhibition” value was -19.5%. Regarding `CN1CCC(N(Cc2ccccc2)c2ccccc2)CC1`, the “ratio activity, negative = inhibition” value was 1.47%. In the case of `Clc1ccccc1N1CCNCC1`, the “ratio activity, negative = inhibition” value is 1.36%.

Consider `Fc1cc(Br)ccc1CBr`, for which the “ratio activity, negative = inhibition” value is -2.38%. For `Nc1c(Br)cc([N+](=O)[O-])cc1[N+](=O)[O-]`, the “ratio activity, negative = inhibition” value is 2.61% [at 80.4 µM]. `CCOP(=S)(Oc1cnc(C(C)(C)C)nc1)OC(C)C` (configuration not stated): the “ratio activity, negative = inhibition” value was -16.2%. Turning to `CCC(=O)C(CCN(C)C)(c1ccccc1)c1ccccc1`, the “ratio activity, negative = inhibition” value is 9.35%. Take `CC(C(=O)c1ccccc1)N(C)C` (configuration not stated): the “ratio activity, negative = inhibition” value was 4.06%. Regarding `COC(=O)COc1ccc(Cl)cc1Cl`, the “ratio activity, negative = inhibition” value is 4.91%.
